These results are taken from PubChem BioAssay.

Inconclusive results are not listed. Active and inactive are the calls of the source.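 How the source made its calls, unless noted: active means viability loss from added drug above about 55%, and viability with drug at most 40%, in both replicates (limit read from the data, passing the limit was not always enough); inconclusive means both conditions met in only one replicate; inactive means neither replicate meets both conditions.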

Assay [1] in a line: Her2 expression decrease, cell viability multiplex – SKBR3 breast tumor cells, AlphaScreen, ATP viability, primary screen (AID 461;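 active means Her2 level under about 52% in both replicate screens, with viability over 70% of control, limit read from the data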;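 on Her2 level: lower value means less Her2 protein in the cells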;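 on viability: percent of carrier control wells set as 100% viability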). Conditions: SKBR3 Her2 protein level, 18-24 h, measured here: SKBR3 viability, ATP luminescence, at 10 µM. Background: Bead proximity is the source of the signal in Alpha formats.
Assay [2] addresses Receptor tyrosine-protein kinase erbB-2 (Homo sapiens) (UniProt P04626). The description is as above. The note with it: 18-24 h, at 10 µM, stronger effect = lower value.
Assay [3] is described as follows: reduced viability of SK-BR-3 breast cancer cells – cell-based, 24 h, human, pilot screen (AID 572;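 active means viability at or below 10% of carrier control in both of two separate runs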;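 further: compound exposure lasted between 18 and 24 h rather than exactly 24 h; 100% = carrier-treated control wells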). The note with it: SK-BR-3 viability, CellTiter-Glo luminescence, at 10 µM, stronger effect = lower value.
Assay [4] in a line: H69AR cell proliferation blockers – human, duplicate replicates, primary screen (AID 580;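 active means viability at or under a set limit in both replicates, limit being median viability minus 3 SD, cut at about 48% in these data, passing the limit was not always enough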;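 further: 100% = mean luminescence of untreated wells and 0% = no signal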). Conditions: H69AR lung tumor cells viability, ATP luminescence, 72 h; at 10 µM; stronger effect = lower value.
Assay [5] is described as follows: MRP1 drug-resistance reversers in H69AR cells – cell-based, doxorubicin co-treatment, pilot screen (AID 601). Conditions: CellTiter-Glo, 72 h, at 10 µM; for differential viability (reversal): stronger effect = higher value.
Assay [6] is described as follows: yeast transport mutant growth inhibition pilot in 384-well plates, post-Golgi transport modulator project (AID 636; in the data active means inhibition above about 31%). The note with it: absorbance 615 nm, about 18 h, stronger effect = higher value.
The nature of assay [7]: growth suppression of yeast trafficking mutant, preliminary HTS, modulators of trafficking downstream of Golgi apparatus project, 1536-format plate, OD 615 nm (AID 637; in the data active means inhibition above about 30%). Conditions: yeast transport mutant growth, absorbance 615 nm, 18 h; stronger effect = higher value.
Assay [8] in a line: S. cerevisiae growth inhibition in permissive medium (OD615), pilot counter-assay for S. cerevisiae lifespan shortening project, permissive growth control (AID 705;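 active means growth inhibition above 25% in both replicates, a cutoff set 3 SD above the mean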). Conditions: OD615, 24 h, at 10 µM, stronger effect = higher value.
Assay [9] can be described thus: S. cerevisiae growth inhibition in restrictive medium, OD615, pilot screen, restrictive growth control, yeast lifespan reduction project (AID 706;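 active means growth inhibition above a set limit, 3 SD over mean compound inhibition, in both replicates, cut at about 43% in these data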;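 further: modified DeaD lifespan yeast strain shifted to restrictive glucose medium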). Conditions: OD615, 48 h, at 10 µM, stronger effect = higher value.
Assay [10] can be described thus: doxorubicin toxicity protection in MRP-1 cells – H69AR cells, CellTiter-Glo, duplicate, MRP-1 activator project, pilot screen (AID 807;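 active means viability increase at or above a cutoff of the median across tested compounds plus 3 SD, cut at about 8.5% in these data, passing the limit was not always enough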;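 further: compound pretreatment 18-22 h then 72 h combined with doxorubicin; 0% = doxorubicin alone and 100% = vehicle without doxorubicin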). The note with it: H69AR viability with doxorubicin, CellTiter-Glo luminescence; at 10 µM; stronger effect = higher value. In general terms: In ATP-based viability assays light output follows the ATP content of the culture.
Assay [11] is described as follows: viability of HCT116 without oncogenic beta-catenin – human colon tumor cells, pilot screen (AID 823;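 active means cell viability at or below a set limit in both duplicate runs, the limit being the all-compound median minus 4 SD, cut at about 23% in these data, passing the limit was not always enough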;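 further: 0% = wells killed by 20 µM Hyamine and 100% = untreated DMSO cell wells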). The note with it: HCT116 beta-catenin knockout viability, CellTiter-Glo, 60 h; at 10 µM; stronger effect = lower value.
A short description of assay [12]: viability of PTEN-null HCT116 cells – cell-based, HCT116 clonal line, CellTiter-Glo, pilot screen (AID 824;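 active means viability at or below 27.92% in each of two runs, the all-compound median minus 4 SD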;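 further: 0% = 20 µM Hyamine control and 100% = vehicle cell control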). Conditions: HCT116 PTEN-deleted viability, 60 h, at 10 µM, stronger effect = lower value.
Assay [13] can be described thus: RAM pathway blockade in budding yeast – dse1pr::URA3 reporter, 5-FOA selection, pilot screen (AID 869;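 active means inhibition over a set limit, the all-compound mean plus 3 SD, in both replicate runs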;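 further: 0% = DMSO wells with no growth and 100% = 10 µM 1-NA-PP1 with full growth; RAM network block rescues cells from 5-FOA so hits raise OD615 growth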). The note with it: S. cerevisiae dse1pr::URA3 5-FOA growth, OD615, 2 d; at 10 µM; stronger effect = higher value; strain carries analog-sensitive mutant Cbk1 kinase.
Assay [14] in a line: HUVEC growth inhibition – cell-based, human, primary screen (AID 575;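 active means viability at or below 30% in both replicate assays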;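 further: 100% = median of untreated cell wells with 0.1% DMSO on each plate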). The note with it: HUVEC proliferation, CellTiter-Glo luminescence, 72 h; at 10 µM; stronger effect = lower value.
Setting [15] is: H69AR cells + 2 uM doxorubicin, measured here: viability with 2 uM doxorubicin, stronger effect = lower value.
Setting [16] is: H69AR cells, compound alone cytotoxicity.

Receptor tyrosine-protein kinase erbB-2 (Homo sapiens), sequence (P04626 whole entry, looked up): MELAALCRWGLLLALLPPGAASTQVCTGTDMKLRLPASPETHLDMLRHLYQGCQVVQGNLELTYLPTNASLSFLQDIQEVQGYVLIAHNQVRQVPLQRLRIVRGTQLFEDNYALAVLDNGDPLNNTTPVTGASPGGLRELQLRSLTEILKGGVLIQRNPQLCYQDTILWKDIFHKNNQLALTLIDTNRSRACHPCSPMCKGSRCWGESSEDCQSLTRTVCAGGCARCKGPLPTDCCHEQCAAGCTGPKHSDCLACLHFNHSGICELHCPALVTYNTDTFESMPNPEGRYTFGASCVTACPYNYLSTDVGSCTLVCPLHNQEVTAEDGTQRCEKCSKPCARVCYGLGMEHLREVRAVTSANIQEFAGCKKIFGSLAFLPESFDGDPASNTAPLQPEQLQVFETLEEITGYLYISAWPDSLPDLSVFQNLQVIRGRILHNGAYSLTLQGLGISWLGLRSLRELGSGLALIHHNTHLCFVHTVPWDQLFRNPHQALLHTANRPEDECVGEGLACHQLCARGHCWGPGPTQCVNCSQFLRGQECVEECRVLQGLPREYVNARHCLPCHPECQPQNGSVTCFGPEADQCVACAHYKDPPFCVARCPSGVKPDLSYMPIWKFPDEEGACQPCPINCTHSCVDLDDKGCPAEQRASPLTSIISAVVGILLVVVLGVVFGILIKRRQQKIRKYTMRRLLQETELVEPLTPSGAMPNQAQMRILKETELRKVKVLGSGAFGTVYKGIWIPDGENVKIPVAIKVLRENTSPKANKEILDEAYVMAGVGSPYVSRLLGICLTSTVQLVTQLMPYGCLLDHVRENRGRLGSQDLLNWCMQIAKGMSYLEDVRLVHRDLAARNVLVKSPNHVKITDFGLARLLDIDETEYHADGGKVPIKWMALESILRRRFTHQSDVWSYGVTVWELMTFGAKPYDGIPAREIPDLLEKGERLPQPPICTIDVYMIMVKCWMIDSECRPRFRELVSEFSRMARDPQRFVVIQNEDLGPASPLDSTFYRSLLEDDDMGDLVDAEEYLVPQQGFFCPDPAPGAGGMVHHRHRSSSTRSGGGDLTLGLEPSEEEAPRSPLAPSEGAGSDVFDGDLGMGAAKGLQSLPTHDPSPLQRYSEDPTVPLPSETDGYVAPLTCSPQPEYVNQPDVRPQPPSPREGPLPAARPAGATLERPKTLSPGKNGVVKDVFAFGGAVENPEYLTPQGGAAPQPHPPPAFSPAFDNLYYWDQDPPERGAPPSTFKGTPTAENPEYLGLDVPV

Take `CC1=C(C(=O)OCC(C)C)C(c2cc3c(cc2Br)OCO3)NC(=O)N1C` (configuration not stated): the viability – broadly, a read-out of living cells in per cent, often relative to untreated cells – is 99% in assay [1]; 99% (inactive) in assay [3]; 88.9% (inactive) in assay [4]; 101% in assay [5] (setting [15]); 88.9% in assay [5] (setting [16]); 81.2% (inactive) in assay [11]. The viability in assay [12] is 68.4% (inactive). Also, the Her2 level in assay [2] is 75% (inactive). The differential viability (reversal) in assay [5] (H69AR cells + 2 uM doxorubicin) was -12.5% (inactive). The inhibition (in general, the relative decrease from the control value, in per cent) in assay [6] was -1.82% (inactive); in assay [7], -3.83% (inactive); in assay [13] it was -0.395% (inactive). The growth inhibition in assay [8] was 0.885% (inactive); in [9] it was -13.9% (inactive). Also, in assay [10], the viability increase is -2.54% (inactive).

As for `CCN1CCN(Cc2nc3c(c(=O)[nH]c(=O)n3C)n2Cc2ccccc2Cl)CC1`, the viability in assay [1] was 80.5%; in [14], 87.9% (inactive); in assay [4] it was 92% (inactive); in assay [5] (setting [15]), 96.2%; in assay [5] (setting [16]), 92%. For the same molecule, the Her2 level in assay [2] was 114% (inactive). For the same molecule, the differential viability (reversal) in assay [5] (H69AR cells + 2 uM doxorubicin) is -4.17% (inactive). The inhibition in assay [6] is -0.51% (inactive); in assay [7], -3.17% (inactive).

Turning to `CCn1c2ccccc2c2cc(N)ccc21`, the viability in assay [1] was 117%; in assay [3] it was 117% (inactive); in [5] (setting [15]), 56.8%; in assay [5] (setting [16]) it was 50%. The Her2 level in assay [2] was 91.5% (inactive). In addition, in assay [5] (H69AR cells + 2 uM doxorubicin), the differential viability (reversal) is -6.75% (inactive). Further, the inhibition in assay [6] is -5.73% (inactive); in assay [7], 1.59% (inactive).

For the molecule `CC(=Nc1cccc(O)c1)c1sc2ccccc2c1O`, the viability in assay [1] is 103%; in assay [3], 103% (inactive); in [5] (setting [15]), 92.5%; in assay [5] (setting [16]) it was 54.5%. Also, in assay [2], the Her2 level is 71.5% (inactive). In addition, the differential viability (reversal) in assay [5] (H69AR cells + 2 uM doxorubicin) was -38.1% (inactive). Moreover, the inhibition in assay [6] is -5.79% (inactive); in assay [7] it was -3.33% (inactive).

As for `Nc1ncnc2oc(-c3ccco3)c(-c3ccco3)c12`, the viability in assay [1] is 96.5%; in assay [3], 96.5% (inactive); in assay [4], 75.7% (inactive); in assay [5] (setting [15]), 68.4%; in assay [5] (setting [16]), 75.7%. For the same molecule, the Her2 level in assay [2] was 77% (inactive). The differential viability (reversal) in [5] (H69AR cells + 2 uM doxorubicin) was 7.29% (inactive). Also, the inhibition in assay [6] was -0.13% (inactive); in assay [7] it was -4.03% (inactive).

As for `CNCCC=C1c2ccccc2CCc2ccccc21`, the viability in assay [3] was 23%; in assay [14] it was 71.6% (inactive); in [4] it was 80.1% (inactive); in [5] (setting [15]), 75.5%; in assay [5] (setting [16]), 80.1%. Besides, in assay [5] (H69AR cells + 2 uM doxorubicin), the differential viability (reversal) is 4.63% (inactive).

Consider `CCCNS(=O)(=O)c1ccc(OCC(=O)Nc2ccccc2F)cc1`, for which the viability is 96.5% (inactive) in assay [3]; 90.3% (inactive) in assay [14]; 87.3% (inactive) in [4]; 79.1% in assay [5] (setting [15]); 87.3% in [5] (setting [16]). In addition, the differential viability (reversal) in [5] (H69AR cells + 2 uM doxorubicin) was 8.17% (inactive). Also, the figures for the inhibition in assay [6] and in assay [7] were -4.21% (inactive) and -0.81% (inactive), respectively.

On to `CC(C)N=c1cc2n(-c3ccc(Cl)cc3)c3ccccc3nc-2cc1Nc1ccc(Cl)cc1`, for which the viability in assay [3] was 102% (inactive); in assay [14] it was 9.11% (active); in assay [4], 64.4% (inactive); in assay [5] (setting [15]), 71%; in assay [5] (setting [16]), 64.4%. For the same molecule, the differential viability (reversal) in [5] (H69AR cells + 2 uM doxorubicin) is -6.59% (inactive).

For `COc1ccc(C)cc1NC(=O)CCC(=O)Nc1ccc2nc(N3CCN(C)CC3)cc(C)c2c1`, the viability in [1] is 70.5%; in assay [3], 70.5% (inactive); in [4], 93.2% (inactive); in assay [5] (setting [15]), 86.2%; in [5] (setting [16]), 93.2%. Moreover, the Her2 level in assay [2] is 123% (inactive). In addition, the differential viability (reversal) in [5] (H69AR cells + 2 uM doxorubicin) was 6.93% (inactive). Also, the inhibition in assay [6] was 3.95% (inactive); in assay [7], -6.17% (inactive).

Regarding `O=C(NC1CCCC1)C(c1cccs1)N(C(=O)c1ccno1)c1ccccc1` (configuration not stated), the viability in assay [1] was 57.5%; in assay [14], 95.2% (inactive); in [4] it was 91.2% (inactive); in [5] (setting [15]), 85.1%; in assay [5] (setting [16]) it was 91.2%. Further, the Her2 level in [2] was 92% (inactive). Also, the differential viability (reversal) in [5] (H69AR cells + 2 uM doxorubicin) was 6.13% (inactive). Besides, the values for the inhibition in assay [6] and in assay [7] were -3.78% (inactive) and 5.08% (inactive), respectively.

Regarding `CN(C)CCCN1c2ccccc2Sc2ccccc21`, the viability in assay [3] was 66.5% (inactive); in assay [14], 74.2% (inactive); in assay [4], 74.7% (inactive); in assay [5] (setting [15]), 83%; in assay [5] (setting [16]), 74.7%. The differential viability (reversal) in assay [5] (H69AR cells + 2 uM doxorubicin) is -8.33% (inactive).

Consider `O=C(CN1CCN(Cc2ccccc2)CC1)Nc1ccc(Cl)cn1`, for which the viability was 94% (inactive) in assay [3]; 88.8% (inactive) in [14]; 85.1% (inactive) in assay [4]; 86.5% in assay [5] (setting [15]); 85.1% in [5] (setting [16]). Also, in assay [5] (H69AR cells + 2 uM doxorubicin), the differential viability (reversal) is -1.43% (inactive). Moreover, the results for the inhibition in assay [6] and in [7] were -8.08% (inactive) and 4.35% (inactive), respectively.

For the molecule `Cc1nc2cc(N3CCCCC3)c(NC(=O)c3cccnc3)cc2c(=O)n1Cc1ccccc1`, the viability in [1] is 64%; in [3] it was 64% (inactive); in assay [4] it was 28.9% (active); in assay [5] (setting [15]), 22%; in assay [5] (setting [16]), 28.9%. For the same molecule, in assay [2], the Her2 level was 67.5% (inactive). The differential viability (reversal) in [5] (H69AR cells + 2 uM doxorubicin) was 6.91% (inactive). The inhibition in assay [6] was 2.11% (inactive); in assay [7], -8.33% (inactive).

Regarding `CNCCCC1c2ccccc2C=Cc2ccccc21`, the viability was 82% (inactive) in assay [3]; 69.5% (inactive) in assay [14]; 92% (inactive) in [4]; 76.7% in assay [5] (setting [15]); 92% in assay [5] (setting [16]). Moreover, the differential viability (reversal) in assay [5] (H69AR cells + 2 uM doxorubicin) was 15.2% (inactive).

For `CCCc1c(OCCCCc2nn[nH]n2)ccc(C(C)=O)c1O`, the viability in assay [3] is 77% (inactive); in assay [14], 67% (inactive); in assay [4] it was 84.4% (inactive); in [5] (setting [15]), 105%; in assay [5] (setting [16]), 84.4%. Moreover, in assay [5] (H69AR cells + 2 uM doxorubicin), the differential viability (reversal) is -20.6% (inactive). The inhibition in assay [6] is -1.56% (inactive); in assay [7], 3% (inactive).

In the case of `OC(CCN1CCCC1)(c1ccccc1)C1CCCCC1` (configuration not stated), the viability in assay [3] is 93% (inactive); in [14], 69.5% (inactive); in assay [4], 95.9% (inactive); in [5] (setting [15]), 89.3%; in assay [5] (setting [16]), 95.9%. In assay [5] (H69AR cells + 2 uM doxorubicin), the differential viability (reversal) is 6.63% (inactive).

Turning to `COc1cc(C(=O)N(C)c2nnc(-c3cccnc3)s2)cc(OC)c1OC`, the viability in [3] is 123% (inactive); in [14] it was 89.6% (inactive); in assay [4] it was 82.7% (inactive); in assay [5] (setting [15]) it was 91.6%; in [5] (setting [16]) it was 82.7%. The differential viability (reversal) in assay [5] (H69AR cells + 2 uM doxorubicin) was -8.95% (inactive). Besides, the inhibition in [6] is -2.05% (inactive); in assay [7], 17.4% (inactive).

Consider `Cc1cc(C)c2c(=O)[nH]c(=O)n(Cc3ccccc3)c2n1`, for which the viability is 64% in [1]; 81.7% (inactive) in assay [14]; 95.7% (inactive) in assay [4]; 84.8% in [5] (setting [15]); 95.7% in [5] (setting [16]). Besides, in [2], the Her2 level was 75.5% (inactive). Moreover, in [5] (H69AR cells + 2 uM doxorubicin), the differential viability (reversal) was 10.9% (inactive). In addition, the inhibition in assay [6] is -5.26% (inactive); in [7], 6.55% (inactive).
